PubChem BioAssay (NCI)
The panel holds about 83,000 compounds, 20% with a hit somewhere; the sample as a whole holds those more often.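 Values shown are percent growth following 48 h exposure of cells in 96-well plates to a single concentration of compound; below 10 was considered active.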 A number with no mark means an inactive call. Active and inactive are the calls of the source.

Tested on: OVCAR-8 ovarian
Experiment: NCI-60 one-dose screen, 48 h (100 = growth as untreated, 0 = no growth, -100 = all killed)
Details: 10 µM unless noted

Row | Structure (SMILES) | growth
1 | COc1ccc(C(=O)/C(=N/Nc2ccccc2)c2ccc(OC)cc2)cc1 | 115%
2 | Cn1c(=O)c2[nH]c(CC(=O)O)nc2n(C)c1=O | 102%
3 | C=CC1=NC(C)(C)CC(C)O1 (stereo unspecified) | 113%
4 | O=C(Nc1ccccc1)c1ccco1 | 101%
5 | CCOC(=O)CNC | 91.3%
6 | Cc1cc(Cl)cc(Cc2cc(Cl)cc(C)c2O)c1O | 48.2%
7 | CC12CCC3c4ccc(O)cc4CCC3C1CCC2=O (stereo unspecified) | 100%
8 | Cc1onc(-c2ccccc2Cl)c1C(=O)Cl | 95.4%
9 | Nc1cc(N)ncn1 | 116%
10 | ClCC(Cl)C1CCC(Cl)C(Cl)C1 (stereo unspecified) | 95.6%
11 | O=[N+]([O-])c1ccc(-c2nc(N(CCO)CCO)c3ccccc3n2)o1 | 1.65% (active)
12 | C=CCC(OC(C)=O)c1ccc(OC)c(OC)c1 (stereo unspecified) | 96.7%
13 | C/C(Cc1ccccc1)=N\O | 107%
14 | O=C(NCc1ccccc1)c1cccc([N+](=O)[O-])c1 | 97.2%
15 | OCc1cccnc1 | 95.2%
16 | Cc1onc(-c2c(F)cccc2Cl)c1-c1ncc(-c2ccc(Br)cc2)o1 | 38.3%
17 | CC(C)c1ncc([N+](=O)[O-])n1C | 97.5%
18 | Oc1ccc(CCC2CCNc3ccccc32)cc1 (stereo unspecified) | 73.4%
19 | c1ccc2[nH]c(Cc3nc4ccccc4[nH]3)nc2c1 | 112%

Row | Structure (SMILES) | growth
20 | CCOC(=O)C(CCC#N)(CCC#N)C(=O)OCC | 104%
21 | CCOC(=O)C(COS(C)(=O)=O)(COS(C)(=O)=O)C(=O)OCC | 103%
22 | CC(C)C(C)(C)C(=O)C(C)(C)C(C)(C)C | 99.1%
23 | CC(=O)O[C@H]1CC[C@]2(C)C3=C(C(=O)C[C@H]2C1(C)C)[C@]1(C)CC[C@H]([C@H](C)CCC(=O)O)[C@@]1(C)CC3=O | 109%
24 | CC(=O)OCC1CCC(COC(C)=O)CC1 (stereo unspecified) | 106%
25 | CC(=O)NNC(=S)N/C=C/c1c(C)ccc([N+](=O)[O-])c1[N+](=O)[O-] | 102%
26 | CCOC(=O)c1c[nH][nH]c1=O | 105%
27 | O=S(Cc1ccccc1)/C(=C/NC(=S)Nc1ccccc1)c1ccccc1 (stereo unspecified) | 107%
28 | CCOc1ccc(NC(=S)N2CCC(CCCC3CCN(C(=S)Nc4ccc(OCC)cc4)CC3)CC2)cc1 | 92.2%
29 | COc1ccc(C)cc1NC(=O)SC(C)C | 105% [100 µM]
30 | Nc1ncnc(Nc2ccc(C(F)(F)F)cc2)n1 | 102%
31 | Cc1c(Cl)cccc1N=C=S | 95.6%
32 | O=C(OC1CCCC1)c1ccccc1Cl | 111%
33 | BrCc1cccc(C[P+](c2ccccc2)(c2ccccc2)c2ccccc2)c1 | 29.2%
34 | Cc1c(-c2ccc(C3CCCCC3)cc2)nc2ccc(F)cc2c1C(=O)O | 37.6%
35 | CC(=O)NC(CCc1ccc(Cl)c(Cl)c1)c1cccc(O)c(=O)c1 (stereo unspecified) | 13.9%
36 | COc1cccc(C(=O)NNC(=O)c2cccc3ccccc23)c1 | 105%
37 | O=C(CCl)Nc1ccccc1SCc1cc(Cl)cc2c1OCOC2 | 75.4%
38 | CCN(CC)c1ccc2nc3ccc(N=Nc4ccc(N(C)C)cc4)cc3[n+](-c3ccccc3)c2c1 | 5.08% (active)

Tested on: OVCAR-5 ovarian
Experiment: as above
Details: 10 µM unless noted

Row | Structure (SMILES) | growth
39 | COc1ccc(C(=O)/C(=N/Nc2ccccc2)c2ccc(OC)cc2)cc1 | 94.2%
40 | Cn1c(=O)c2[nH]c(CC(=O)O)nc2n(C)c1=O | 106%
41 | C=CC1=NC(C)(C)CC(C)O1 (stereo unspecified) | 104%
42 | O=C(Nc1ccccc1)c1ccco1 | 110%
43 | CCOC(=O)CNC | 97.2%
44 | Cc1cc(Cl)cc(Cc2cc(Cl)cc(C)c2O)c1O | 69%
45 | CC12CCC3c4ccc(O)cc4CCC3C1CCC2=O (stereo unspecified) | 112%
46 | Cc1onc(-c2ccccc2Cl)c1C(=O)Cl | 103%
47 | Nc1cc(N)ncn1 | 96.5%
48 | ClCC(Cl)C1CCC(Cl)C(Cl)C1 (stereo unspecified) | 105%
49 | O=[N+]([O-])c1ccc(-c2nc(N(CCO)CCO)c3ccccc3n2)o1 | -5.6% (active)
50 | C=CCC(OC(C)=O)c1ccc(OC)c(OC)c1 (stereo unspecified) | 113%
51 | C/C(Cc1ccccc1)=N\O | 107%
52 | O=C(NCc1ccccc1)c1cccc([N+](=O)[O-])c1 | 116%
53 | OCc1cccnc1 | 99.6%
54 | Cc1onc(-c2c(F)cccc2Cl)c1-c1ncc(-c2ccc(Br)cc2)o1 | 70%
55 | CC(C)c1ncc([N+](=O)[O-])n1C | 103%
56 | Oc1ccc(CCC2CCNc3ccccc32)cc1 (stereo unspecified) | 97.9%
57 | c1ccc2[nH]c(Cc3nc4ccccc4[nH]3)nc2c1 | 92%

Row | Structure (SMILES) | growth
58 | CCOC(=O)C(CCC#N)(CCC#N)C(=O)OCC | 97.8%
59 | CCOC(=O)C(COS(C)(=O)=O)(COS(C)(=O)=O)C(=O)OCC | 105%
60 | CC(C)C(C)(C)C(=O)C(C)(C)C(C)(C)C | 97.5%
61 | CC(=O)O[C@H]1CC[C@]2(C)C3=C(C(=O)C[C@H]2C1(C)C)[C@]1(C)CC[C@H]([C@H](C)CCC(=O)O)[C@@]1(C)CC3=O | 100%
62 | CC(=O)OCC1CCC(COC(C)=O)CC1 (stereo unspecified) | 106%
63 | CC(=O)NNC(=S)N/C=C/c1c(C)ccc([N+](=O)[O-])c1[N+](=O)[O-] | 99.3%
64 | CCOC(=O)c1c[nH][nH]c1=O | 94.8%
65 | O=S(Cc1ccccc1)/C(=C/NC(=S)Nc1ccccc1)c1ccccc1 (stereo unspecified) | 99%
66 | CCOc1ccc(NC(=S)N2CCC(CCCC3CCN(C(=S)Nc4ccc(OCC)cc4)CC3)CC2)cc1 | 102%
67 | COc1ccc(C)cc1NC(=O)SC(C)C | 102% [100 µM]
68 | Nc1ncnc(Nc2ccc(C(F)(F)F)cc2)n1 | 99.8%
69 | Cc1c(Cl)cccc1N=C=S | 93.1%
70 | O=C(OC1CCCC1)c1ccccc1Cl | 96.2%
71 | BrCc1cccc(C[P+](c2ccccc2)(c2ccccc2)c2ccccc2)c1 | 81.2%
72 | Cc1c(-c2ccc(C3CCCCC3)cc2)nc2ccc(F)cc2c1C(=O)O | 76.7%
73 | CC(=O)NC(CCc1ccc(Cl)c(Cl)c1)c1cccc(O)c(=O)c1 (stereo unspecified) | 47%
74 | COc1cccc(C(=O)NNC(=O)c2cccc3ccccc23)c1 | 125%
75 | O=C(CCl)Nc1ccccc1SCc1cc(Cl)cc2c1OCOC2 | 101%
76 | CCN(CC)c1ccc2nc3ccc(N=Nc4ccc(N(C)C)cc4)cc3[n+](-c3ccccc3)c2c1 | -58.2% (active)
